Sampled rows, rich in hits. Any-hit rate of the full collection: about 5.2%.
PLK1 PBD block – PLK1 (human) polo-box domain binding inhibition | Potency, µM, for inactives: max response, negative = inhibition, actives largely listed as inhibitors | P53350 | Plk1 PBD binding of FITC phosphopeptide, fluorescence polarization | hit rate 2.8% among 360,000; also: series mostly up to about 57 µM; nearly all actives have a fitted effect of over 65% in size
mIDH1 inhibitor – blocks human mutant IDH1 R132H enzyme; AID 602179; O75874; Potency, µM (top dose mostly 76.6 µM), for the others: at the top dose activity change, negative = inhibition, actives largely listed as inhibitors; IDH1-R132H enzyme, NADPH consumption, diaphorase/resazurin fluorescence; hit rate 0.093% among 390,000; also: nearly all actives have a fitted effect of over 65% in size
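IDH1-R132H (0.5 ug/mL dispensed) in pH 7.5 Tris buffer was preincubated 30 min with compound, then given a substrate mix of 0.016 mM NADPH and 2 mM alpha-KG for 80 min at room temperature; remaining NADPH was read by diaphorase/resazurin fluorescence.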
TrxR1 substrate – rat thioredoxin reductase 1 substrate activity; O89049; purified TrxR1 substrate turnover, NADPH consumption readout; Potency, µM (titrated, usually from 114 µM), without a hit: at the top dose activity change, negative = substrate turnover; hit rate 0.01% among 390,000; also: nearly all actives have a fitted effect of over 50% in size
Target sequence (O89049 whole entry, looked up): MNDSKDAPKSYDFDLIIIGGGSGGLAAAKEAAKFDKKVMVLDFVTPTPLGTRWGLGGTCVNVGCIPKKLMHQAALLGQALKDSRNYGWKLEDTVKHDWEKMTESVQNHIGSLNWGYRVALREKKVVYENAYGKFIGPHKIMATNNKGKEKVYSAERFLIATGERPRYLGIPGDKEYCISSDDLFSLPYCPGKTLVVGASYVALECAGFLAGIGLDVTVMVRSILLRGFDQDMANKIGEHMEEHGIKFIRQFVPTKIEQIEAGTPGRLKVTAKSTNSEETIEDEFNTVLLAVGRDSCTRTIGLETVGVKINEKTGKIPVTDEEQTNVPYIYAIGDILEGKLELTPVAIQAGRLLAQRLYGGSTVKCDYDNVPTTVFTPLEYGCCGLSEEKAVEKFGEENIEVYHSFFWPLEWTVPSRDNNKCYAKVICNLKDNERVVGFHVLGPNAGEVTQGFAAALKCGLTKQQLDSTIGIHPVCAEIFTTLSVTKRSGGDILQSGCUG
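Rat TrxR1, dispensed at 90 nM, was prereduced with 400 uM NADPH (final) for 5 min at ~22 deg C, then incubated with compound 15 min before 400 uM selenite. A first-read NADPH fluorescence drop versus no-compound background flagged substrates.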
VDR inh – blocks the human vitamin D receptor | P11473 | VDR-SRC2-3 peptide fluorescence polarization, 2 h | Potency, µM, for inactives: max response, negative = inhibition, actives largely listed as inhibitors | hit rate 0.93% among 400,000 | AID 504847
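Compounds are added to VDR with labelled SRC2-3 coactivator peptide and held 2 h at room temperature. Inhibition of the VDR–peptide interaction is then read as a change in fluorescence polarization.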
rTrxR1 inhibitor – blocks rat thioredoxin reductase 1; recombinant rTrxR1, NADPH fluorescence consumption, selenite substrate; hit rate 1% among 390,000; Potency, µM (doses to about 114 µM), inactives show top-dose activity change, negative = inhibition, most hits filed as inhibitors; O89049; also: nearly all actives have a fitted effect of over 65% in size
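Rat TrxR1 (90 nM in the dispensed reagent) was pre-reduced with 400 uM NADPH for 5 min at room temperature, then incubated with compound for 15 min. After 400 uM selenite was added, NADPH fluorescence (Ex 340/Em 450 nm) was followed for 8 min.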
Sfp PPTase inh – blocks B. subtilis Sfp PPTase activity; Q9F4F7; Potency, µM, inactives show largest response in the series, negative = inhibition, usual class: inhibitors; Biochemical Sfp PPTase activity, qHTS; AID 1490; hit rate 3.5% among 310,000;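 also: the enzyme is Sfp with the accession as filed and its product quenches rhodamine fluorescence; 0% = enzyme reaction without inhibitor and -100% = no enzyme wells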
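Compounds were incubated with enzyme (final 15 nM) for 15 min at room temperature before substrate addition started the reaction. Fluorescence at 525 nm excitation, 598 nm emission was recorded immediately and after 30 minutes.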
Active calls of the source: *; ? = inconclusive; . = no result given; [ ] = remark or other dose. Calls follow the shape of the dose curve; as a rule, active = well fitted curve in the direction sought with a large enough effect; inconclusive = small, poorly fitted or top-dose-only effect, or another doubt; inactive = no such curve, though single readings can be large; an effect the other way counts as inactive or inconclusive. Unless noted, % is scaled to controls: 0 for no effect and ±100 for the full control effect; potency is read from the fitted curve at half-maximal effect.

SMILES	PLK1 PBD block	mIDH1 inhibitor	TrxR1 substrate	VDR inh	rTrxR1 inhibitor	Sfp PPTase inh
C=CCN=C1S/C(=C/c2cccc([N+](=O)[O-])c2)C(=O)N1CC=C	-2%	9%	1%	-21%	7%	-17%
CCc1ccc(-n2nc(C)c3c(C(=O)Nc4cccc(C(F)(F)F)c4)cc(C)nc32)cc1	.	0%	9%	2%	36%	.
Cn1cc(/C=C/C(=O)c2ccccc2)c2ccccc21	6%	4%	-4%	5%	21%[57.1 µM]	50µM*
O=c1oc2ccccc2c2oc3cc(O)c(O)cc3c12	-24%	-1%	3%	26%	-3%	?
COc1cccc(N2CCN(c3ncnc4c3c(-c3ccccc3)cn4-c3ccc(C)cc3)CC2)c1	.	-4%	-5%[57.1 µM]	10%	8%[57.1 µM]	.
CCc1ccc(Nc2n[n+](C)c(-c3ccncc3)s2)cc1	?	-17%	-15%	79µM*	7%	79µM*
O=C(O)c1ccc2c(c1)C(=O)N([C@H](Cc1ccccc1)C(=O)O)C2=O	.	.	.	.	.	-2%
Cc1cc(C)nc(NN2C(=O)/C(=C/c3ccc(O)cc3)SC2=S)n1	71%	1%	-1%	10%	?	-27%
COC(=O)CSC1=C(C#N)C(=O)NC(c2ccccc2)S1 (stereo not drawn)	?	21%	-24%	3%	28µM*	32µM*
CC(=NNC(=S)N1CCC1)c1ccccn1	-1%	4%	-5%	-29%	7.1µM*	.
O=C1c2[nH]nc(-c3ccccc3O)c2C(c2ccc(Cl)cc2)N1CCc1ccccc1 (stereo not drawn)	.	-17%	2%	9%	15%	.
Cc1cc(C)cc(OCC(=O)Nc2nc(-c3cccnc3)cs2)c1	12µM*	-6%	-2%	?	8%	45µM*
CC1=C(C(=O)O)N2C(=O)C(NC(=O)c3nn(C)c(C)c3Cl)C2SC1 (stereo not drawn)	?	0%	5%	-16%	-20%	11µM*
CC(C)CCNC(=O)NC(=O)COC(=O)/C=C/c1cc(Br)ccc1F	15µM*	16%	17%	?	26%[57.1 µM]	14%
CC1=CC(C)(C)N2C(=O)C(=O)c3cc(OC(=O)c4ccco4)cc1c32	27µM*	10%	-19%	?	-27%	-4%
CCOC(=O)C1CCN(C(=S)Nc2ccc(S(N)(=O)=O)cc2)CC1	21µM*	7%	-14%	-23%	?	45µM*
CS(=O)(=O)c1ccc(C(=O)OCC(=O)NC2CCS(=O)(=O)C2)cc1[N+](=O)[O-] (stereo not drawn)	-6%	1%	4%	-3%	7.9µM*	18%
CC(=O)Nc1ccc(NC(=O)c2oc3ccc4c(c3c2C)C(=O)CC(C)(C)O4)cc1	.	10%	?	5%	-8%	.
COC(=O)C[C@@H]1CC[C@H](NC(=O)Nc2cccc(F)c2)[C@@H](CO)O1	6%	.	.	.	.	.
O=S(=O)(Cc1ccccc1)Oc1ccccc1	-2%	18%	-6%	-7%	-5%	-2%
O=C(NCc1ccccc1)C1(C(F)(F)F)C/C(=C/Cc2ccccc2)CCCO1 (stereo not drawn)	.	.	-8%	-7%	-11%	-10%
CCOC(=O)C(Cc1ccccc1)NC(=O)CCc1c(C)nc2nc(C)nn2c1C (stereo not drawn)	27µM*	-4%	8%	?	23%	14%
COC(=O)[C@@]12C[C@@H](CC(=O)NCc3cccc4ccccc34)C(=O)N(CCc3ccc(OC)c(OC)c3)C1=CCC(C)(C)C2	-4%	.	.	.	.	.
CC(C)NC(=O)N(C)C[C@@H]1Oc2ccc(NC(=O)CCN3CCOCC3)cc2CC(=O)N([C@@H](C)CO)C[C@@H]1C	-18%	9%	1%	-2%	?	.
Cc1cccc(OCCOC(=O)c2c(-c3ccccc3)noc2C)c1	-6%	5%	1%	13%	13%	10%
Cc1ccc(-c2nn(-c3ccccc3)cc2C=C2SC(=S)N(CCS(=O)(=O)O)C2=O)cc1	11µM*	.	.	.	.	.
Cc1ccc(CNC(=O)CCCn2nc(C)n3c(cc4sccc43)c2=O)cc1	.	7%	6%	6%	6%	.
